Assay [1] concerns EIF2AK1.
The subject of assay [2] is ERBB2.
Assay [3] relates to EPHB6.
Assay [4] concerns ERBB4.
Assay [5] concerns ERBB3.
The test system of assay [6] is T1, ERK8.
T1 construct: gene MAPK15

For assay [7], the system named is FGFR3.
Assay [8] relates to FLT1.

The text below walks through data of publication PMC5540273 (PLoS ONE, 2017).

Some results are limits rather than exact numbers.
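Further: kd values determined as follow-up on hits from a single-replicate KINOMEscan panel screen.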

For `Cn1cncc1-c1ccc2ncnc(Nc3ccc(OCc4ccccc4)cc3)c2c1` [GW320571], the Kd in assay [1] is greater than 10000 nM; in assay [2] it was 41 nM.
Take `Nc1ncnc2[nH]c(-c3ccccc3)nc12` [AH5015]: the Kd in assay [1] was greater than 10000 nM.
In assay [3], `COc1cc(Nc2nccc(N3CCC(NC(=O)Nc4cc(C)ccc4C)C3)n2)cc(OC)c1OC` (stereo not drawn) [GSK1379762] came in with a Kd of 1100 nM.
In turn, `COc1ccc(CNC(=O)NC2CCN(c3ccnc(Nc4cc(OC)c(OC)c(OC)c4)n3)C2)cc1` (stereo not drawn) [GSK1379748] came in with a Kd in assay [3] of 180 nM.
As for `Cl.O=C(Nc1cccc(-c2nn3ncccc3c2-c2ccnc(Nc3cccnc3)n2)c1)c1c(F)cccc1F` [GSK312879], the Kd came to 29 nM in assay [2] and 64 nM in assay [4].
With `Cl.NC(=O)c1cccc(Nc2nccc(Nc3ccc(Oc4cccc(Cl)c4)c(Cl)c3)n2)c1` [GW659008], in assay [5], the Kd is 260 nM.
Regarding `O=C(Nc1n[nH]c2nc(-c3nccs3)c(Br)cc12)C1CC1` [SB-742251], in assay [6], binding was characterised by a dissociation constant (Kd) of 870 nM.
In assay [7], `NC(=O)c1nnc2ccccc2c1N` gave a Kd greater than 10000 nM.
In assay [8], `Cn1ccc2ncnc(Oc3ccc(NC(=O)Nc4ccccc4)cc3)c21` came in with a Kd of 350 nM.
In turn, `O=C(Nc1ccccc1)Nc1cccc(Oc2ccc3nccn3n2)c1` showed a Kd in assay [8] of 91 nM.

In general, Kd refers to the concentration at which binding is half-saturated.
